Out of some 360,000 compounds screened, about 780 (0.22%) were called active. Another 4% or so got no clear call; they are omitted. No stated cut-off is given here; in the data, active means inhibition above about 35% (passing the limit was not always enough); inconclusive means no clear call, values can overlap the other calls. The sample as a whole holds a higher share of actives than the screen did.
test system: Botulinum neurotoxin type F light chain protease (Clostridium botulinum); experiment: BoNT/F light chain protease inhibitors, primary screen, biochemical, flow cytometry, MLPCN library (AID 588497); details: Multiplex microsphere protease cleavage assay, at 10 µM, hits give high values; further: plate controls were buffer without enzyme for full effect and enzyme alone for no effect

For CC(=O)Nc1cc(-c2ccc(N3CCN(C)CC3)cc2)cn2c(-c3ccc(F)cc3)cnc12, which inhibition is on record?
The inhibition was -13.3% (inactive).

How did the inhibition turn out when Cc1cccc(OCC(=O)Nc2ccc(NC(=O)c3ccco3)c(C)c2)c1 was run?
The inhibition was 17.3% (inactive).

With COc1cccc(CNc2nc(NCc3ccccc3OC)nc3ccsc23)c1 as the compound, how does the inhibition read?
Its inhibition is -10.7% (inactive).

CN1CCN(c2ccc(NC(=O)c3ccc4c(c3)[nH]c(=O)n4Cc3ccc(F)cc3)cc2)CC1 was tested. Which inhibition did it give?
Its inhibition is -37.9% (inactive).

For COc1ccc(-c2ccc(C(=O)NCCN3CCOCC3)c3occc23)c(C)c1, which inhibition is on record?
The inhibition was -4.4% (inactive).

How did the inhibition turn out when C=C1C(=O)OC2C1CCC(C)=CCCC1(C)OC21 (configuration not stated) was run?
Its inhibition is -2.6% (inactive).

With CCc1nc2ccc(C(=O)Nc3cccc(OC)c3)cn2c1N(CCC(C)C)CCN(C)C as the compound, how does the inhibition read?
The inhibition was 3% (inactive).

CC(=O)Nc1cc(-c2ccccc2N(C)C)cn2c(-c3ccc(F)c(Cl)c3)cnc12 was tested. Which inhibition did it give?
Its inhibition is -0.7% (inactive).

Which inhibition does the source give for CSCCC(c1nnnn1Cc1ccccc1)N1CCN(C/C=C/c2ccccc2)CC1 (configuration not stated) here?
The inhibition was -9.9% (inactive).

CC1(C)CC(=O)C=C(N2CCOCC2)C1 was tested. Which inhibition did it give?
Its inhibition is -0.6% (inactive).

With CC(C)Oc1cc(F)ccc1-c1cc(C(=O)Nc2cccc(Cl)c2)[nH]n1 as the compound, how does the inhibition read?
Its inhibition is -7.1% (inactive).

COc1ccc(Cl)cc1-c1cc(C(=O)Nc2cc(OC)c(OC)c(OC)c2)[nH]n1 was tested. Which inhibition did it give?
Its inhibition is -0.6% (inactive).

COc1ccc(/C=N/N(C)C2=NS(=O)(=O)c3ccccc32)cc1OC was tested. Which inhibition did it give?
The inhibition was -14.8% (inactive).

How did the inhibition turn out when CCCN1C2CCCC1CC(NC(=O)c1cccc(OC)c1)C2 (configuration not stated) was run?
The inhibition was 34.7% (active).

How did the inhibition turn out when COc1ccc(/C=C/C(=O)c2c(O)cc(OC)cc2OC)cc1 was run?
The inhibition was -3.2% (inactive).

With COc1ccc(CN2C3CCCC2CC(NC(=O)c2cccc(F)c2)C3)cc1 (configuration not stated) as the compound, how does the inhibition read?
Its inhibition is -2.5% (inactive).

For CCCCCc1c(-c2cccc(Br)c2)ncn1CCc1ccccc1OC, which inhibition is on record?
Its inhibition is -6.3% (inactive).

With COc1cc(N2CCCC2)c(OC)cc1/C=C(/C#N)c1cccc(Br)c1 as the compound, how does the inhibition read?
Its inhibition is 169% (active).

For Cc1cc(O)c(C(=O)/C=C/c2c(F)c(F)c(F)c(F)c2F)c(=O)o1, which inhibition is on record?
Its inhibition is 39.9% (active).

For Cc1cccc(-c2cnc(C(O)c3ccc4ccccc4c3)[nH]2)c1 (configuration not stated), which inhibition is on record?
The inhibition was -3.1% (inactive).

How did the inhibition turn out when Cc1ccc(C(NC(=O)C2CCN(CCOc3ccc(Cl)cc3Cl)CC2)c2ccccn2)cc1 (configuration not stated) was run?
The inhibition was 4.2% (inactive).

Which inhibition does the source give for CC(NCC(=O)Nc1cc(Cl)cc(Cl)c1)c1ccccc1 (configuration not stated) here?
The inhibition was 2.2% (inactive).

Which inhibition does the source give for COc1ccc(CNC(=O)CN(c2ccc(OC)c(Cl)c2)S(=O)(=O)c2ccc(C)cc2)cc1 here?
Its inhibition is -6.9% (inactive).

With CCOC(=O)C1=CCC2C(=O)N(Cc3ccccc3)C(=O)C12 (configuration not stated) as the compound, how does the inhibition read?
Its inhibition is 7.8% (inactive).

Which inhibition does the source give for CCC(c1nnnn1-c1ccc2c(c1)OCCO2)N1CCN(c2ccc(C(F)(F)F)cn2)CC1 (configuration not stated) here?
The inhibition was 6.4% (inactive).

Which inhibition does the source give for NNC(=O)CNC(c1ccccc1)c1cc(Cl)ccc1NC(=O)c1ccccc1 (configuration not stated) here?
Its inhibition is 43.2% (active).

How did the inhibition turn out when CN1CCN(c2ccc(NC(=O)c3ccccc3)cc2)CC1 was run?
Its inhibition is 38.8% (active).

How did the inhibition turn out when Cn1c(=O)c2c(nc(NCc3ccccc3)n2CC(N)=O)n(C)c1=O was run?
The inhibition was -8.9% (inactive).

For Cc1ccc(NS(=O)(=O)c2cc3c(cc2Br)NC(=O)CO3)cc1C, which inhibition is on record?
The inhibition was 0.3% (inactive).

With CCOc1ccc(/C=C(/C#N)c2nnc(N3CCOCC3)n2-c2ccccc2)cc1OC as the compound, how does the inhibition read?
Its inhibition is -9.5% (inactive).

With O=C(Nc1ccc(-c2nnc(-c3ccccc3)o2)cc1)C1CCCO1 (configuration not stated) as the compound, how does the inhibition read?
Its inhibition is -1.7% (inactive).

For O=S(=O)(NC1CCCCC1N1CCC(O)CC1)c1ccc(Cl)cc1 (configuration not stated), which inhibition is on record?
Its inhibition is 110% (active).

For CC(=O)c1ccc(-c2cnc3c(NC=O)cc(-c4cccc(NS(C)(=O)=O)c4)cn23)cc1, which inhibition is on record?
The inhibition was 3% (inactive).

How did the inhibition turn out when CC1Cc2ccccc2N1C1=CC(=O)CC(C)(C)C1 (configuration not stated) was run?
The inhibition was -1.7% (inactive).

Cc1cc(C)n2nc(C(=O)N3CCN(Cc4ccc5c(c4)OCO5)CC3)nc2n1 was tested. Which inhibition did it give?
Its inhibition is -11.5% (inactive).

With O=C(CNC(=O)c1ccccc1F)c1ccc(Br)cc1 as the compound, how does the inhibition read?
The inhibition was -24.7% (inactive).

CC(O)c1nc2c(c(=O)n(C)c(=O)n2C)n1C (configuration not stated) was tested. Which inhibition did it give?
Its inhibition is 7.6% (inactive).

O=C(Nc1nnc(SCc2c(Cl)cccc2Cl)s1)C1CCCO1 (configuration not stated) was tested. Which inhibition did it give?
Its inhibition is -21.4% (inactive).

How did the inhibition turn out when CCc1nc2c(OCc3ccc(C(F)(F)F)cc3)cccn2c1N(C)C(=O)CC(C)C was run?
Its inhibition is 0.4% (inactive).

For Cc1cc(C(=O)NNC(=O)CCC2CCCCC2)c(C)o1, which inhibition is on record?
Its inhibition is 0.3% (inactive).

With COc1ccccc1N1CCN(CC(=O)NC(=O)NCc2ccco2)CC1 as the compound, how does the inhibition read?
Its inhibition is -6.6% (inactive).

For COC(=O)CN(c1nc(C)c(Cl)c(OC)n1)S(=O)(=O)c1ccc(C)cc1, which inhibition is on record?
The inhibition was 41.2% (active).

For CC(C)Cc1nnc(NC(=O)CCNC(=O)c2ccccc2Cl)s1, which inhibition is on record?
Its inhibition is -5.1% (inactive).

Which inhibition does the source give for CCCCN(C=O)c1c(CC)nc2c(OCCC3CCCCC3)cccn12 here?
Its inhibition is -1.8% (inactive).

How did the inhibition turn out when Fc1cccc(Cc2c(-c3cccc(Cl)c3)nc3ccc(Br)cn23)c1 was run?
The inhibition was 12.2% (inactive).

CC1=C(C(=O)N(C(C)C)C(C)C)CC(CC(=O)NCC2CCCCC2)C(=O)N1Cc1ccccc1 (configuration not stated) was tested. Which inhibition did it give?
Its inhibition is -6.1% (inactive).

CC(=O)c1cccc(NC(=O)N2CCCC2C(=O)NCCc2ccccc2)c1 (configuration not stated) was tested. Which inhibition did it give?
Its inhibition is 35.3% (active).

With O=C1/C(=C/c2ccc(F)cc2)SC(=S)N1NS(=O)(=O)c1ccccc1 as the compound, how does the inhibition read?
The inhibition was 0.7% (inactive).

Which inhibition does the source give for Cc1cccc(C)c1Cn1c(C)c(C(=O)NCc2cccc(Cl)c2)sc1=O here?
The inhibition was -3.1% (inactive).

Which inhibition does the source give for CCCCCCCCN1C(=O)[C@H](CC(=O)NCc2cccc3ccccc23)C[C@@]2(C(=O)OC)CCCCC=C12 here?
Its inhibition is -5.2% (inactive).

COc1cccc(NC(=O)N2C3CCCC2CC(NC(C)=O)C3)c1 (configuration not stated) was tested. Which inhibition did it give?
Its inhibition is 28.5% (inactive).

O=C(CC[C@H]1O[C@@H](n2ccc(=O)[nH]c2=O)[C@H](O)[C@@H]1O)N[C@H](Cc1ccccc1)C(=O)NCCCN1CCCC1=O was tested. Which inhibition did it give?
Its inhibition is 1.4% (inactive).

With CCCCC(=O)N(C)c1c(CC)nc2c(OCc3ccc(Cl)cc3Cl)cccn12 as the compound, how does the inhibition read?
The inhibition was -1.2% (inactive).

Which inhibition does the source give for O=C1C(Sc2cccc(F)c2)=C[C@@]2(O)CC[C@@H](O)[C@]1(Sc1cccc(F)c1)[C@H]2O here?
Its inhibition is -5.7% (inactive).

With Cc1ccc2nc(-c3ccco3)c(Cc3cccc(Cl)c3)n2c1 as the compound, how does the inhibition read?
The inhibition was 0% (inactive).

For COc1ccc(-c2cc(NC(C)=O)c3ncc(-c4cc(OC)c(OC)c(OC)c4)n3c2)cn1, which inhibition is on record?
Its inhibition is 2.1% (inactive).

CCC/C(C)=N\Nc1nc2c(c(=O)n(C)c(=O)n2C)n1C was tested. Which inhibition did it give?
Its inhibition is 46.4% (active).

Source: PubChem BioAssay AID588497 (NMMLSC, 2011)
